# Active and inactive are the calls of the source.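 The calls were made as follows: active = inhibition above the hit cutoff set in the earlier primary screen (cut at about 27% in these data); inactive = the rest.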
# Biological target: Protein phosphatase methylesterase 1 (Homo sapiens) (UniProt Q9Y570)
# Experiment: PME-1 inhibitor activity retest, confirmation, biochemical, fluorescence polarization, FP-Rh probe, triplicate (AID 2171);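 also: 0% = enzyme with DMSO and 100% = wells lacking PME-1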
# Conditions: recombinant PME-1, FP-Rh probe fluorescence polarization; at 5.9 µM; hits give high values
# Protein phosphatase methylesterase 1 (Homo sapiens), sequence (Q9Y570 whole entry, looked up): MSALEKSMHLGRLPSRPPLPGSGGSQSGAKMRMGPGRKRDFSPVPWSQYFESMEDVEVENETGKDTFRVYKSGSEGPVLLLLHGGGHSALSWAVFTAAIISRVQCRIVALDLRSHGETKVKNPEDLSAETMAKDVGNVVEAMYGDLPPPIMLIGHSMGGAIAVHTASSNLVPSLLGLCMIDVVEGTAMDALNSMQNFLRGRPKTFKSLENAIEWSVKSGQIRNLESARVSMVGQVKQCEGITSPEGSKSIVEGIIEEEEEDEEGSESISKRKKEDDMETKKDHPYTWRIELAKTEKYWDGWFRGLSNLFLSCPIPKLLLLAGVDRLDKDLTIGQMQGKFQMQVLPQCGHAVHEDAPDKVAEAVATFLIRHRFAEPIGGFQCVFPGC
row,Structure (SMILES),inhibition
1,COc1ccccc1NC(=O)c1sc2nc(-c3ccco3)ccc2c1N,71.6% (active)
2,CCNc1ccccc1CP(=O)(c1ccccc1)c1ccccc1O (stereo not given),8.88% (inactive)
3,O=[N+]([O-])c1cc(Br)c(O)c(/C=N/Nc2nnnn2-c2cccc3ccccc23)c1,43.7% (active)
4,c1ccc2c(c1)OCCc1c-2[nH]c2ccccc12,21.9% (inactive)
5,CCCCCCC(=O)N1CCC(c2nc3c(nnn3Cc3ccccc3Cl)c(=O)[nH]2)CC1,21.9% (inactive)
6,O=C(NNc1c2ccccc2nc2ccccc12)c1cccc(O)c1,36% (active)
7,CCOC(=O)CSc1nc2cc3c(cc2cc1C#N)OCCO3,20.1% (inactive)
8,COC(=O)c1cccc(C#CC(NP(=O)(c2ccccc2)c2ccccc2)c2ccccc2)c1 (stereo not given),35.1% (active)
9,COc1cc2c(cc1NC(=O)Nc1ccccc1)oc1ccccc12,-9.58% (inactive)
10,Cc1ccc(Cn2nnc3c(=O)[nH]c(C4CCN(S(=O)(=O)/C=C/c5ccccc5)CC4)nc32)cc1,23.8% (inactive)
11,COc1ccccc1C(=O)NC(=S)Nc1cccc2cc(O)ccc12,17% (inactive)
12,CCc1ccc(S(=O)(=O)/N=C2\C=C(Nc3ccc(C(=O)O)cc3)C(=O)c3ccccc32)cc1,33.3% (active)
13,COc1cc(/C=C/c2ccc3cccc(O)c3n2)ccc1O,53.6% (active)
14,O=C(Nc1cccc(-c2csc(Nc3ccc(Cl)cc3)n2)c1)c1cc([N+](=O)[O-])cc(C(F)(F)F)c1,-16.1% (inactive)
15,Nc1cc2nsnc2cc1Br,34.7% (active)
16,CC1=CN2C(=N)/C(=C/c3ccc([N+](=O)[O-])o3)C(=O)N=C2S1,-6.58% (inactive)
17,COc1ccc(NC(=O)c2c[nH]n3c(=O)cc(C4CCN(C(=O)OC(C)(C)C)CC4)nc23)cc1Cl,25.1% (inactive)
18,O=[N+]([O-])c1cc(S(=O)(=O)Nc2cccc(C(F)(F)F)c2)ccc1-n1nnc2ccccc21,18.7% (inactive)
19,CCN(CC)C(=O)c1csc(Nc2cccc3ccccc23)n1,23.8% (inactive)
20,CSC[C@@H]1NC(=S)N(c2ccc(C)cc2)C1=O,38% (active)

row,Structure (SMILES),inhibition
1,COC(=O)/C(=C(O)\C=C\c1ccccc1[N+](=O)[O-])c1nc2ccccc2[nH]1,21.9% (inactive)
2,COc1ccc(/C=N/NC(=O)c2cc3c(OC)ccc(OC)c3[nH]2)cc1O,37.8% (active)
3,CN(C)c1ccc(CNC(=O)CN(C)S(=O)(=O)c2cccc3cccnc23)cc1,32.8% (active)
4,CCc1cccc2cc3c(N)c(C(=O)Nc4ccc(S(=O)(=O)N5CCCC5)cc4)sc3nc12,-1.66% (inactive)
5,Cc1ccc2sc(NNC(=O)c3cc(=O)c4ccccc4o3)nc2c1C,68.1% (active)
6,CCn1c(=O)c2cc(C(=O)Nc3ccc(OC)cc3OC)sc2c2ccccc21,21.5% (inactive)
7,O=S(=O)(c1cccs1)N1CN(Cc2ccco2)c2nc3ccccc3nc21,13.4% (inactive)
8,Cc1cccc2c(N=Nc3ccc(S(=O)(=O)Nc4cccc(Cl)c4)cc3[N+](=O)[O-])c(O)[nH]c12,-12.3% (inactive)
9,CCOc1ccc(NC(C(=O)Nc2cccc(C(C)=O)c2)c2ccccc2)cc1 (stereo not given),33.5% (active)
10,CC(=O)NC(c1cccs1)c1cc([N+](=O)[O-])c2cccnc2c1O (stereo not given),12% (inactive)
11,CCOc1cc(/C=C2\N=C(SCC)SC2=O)cc([N+](=O)[O-])c1OC(C)=O,47.5% (active)
12,CC(=O)c1c(C)n(-c2ccc(N(C)C)cc2)c2ccc(OCC(N)=O)cc12,23.7% (inactive)
13,CCCn1c(N)c(C(=O)CN(C)CC(=O)Nc2ccccc2CC)c(=O)[nH]c1=O,20.4% (inactive)
14,CCc1ccc(S(=O)(=O)/N=C2\C=C(Nc3cccc(C(=O)O)c3)C(=O)c3ccccc32)cc1,38.4% (active)
15,O=[N+]([O-])c1ccccc1N/N=C/c1c[nH]c2ccccc12,42.3% (active)
16,Cc1onc(NC(=O)NC(=O)c2c(Cl)cccc2Cl)c1Br,17.4% (inactive)
17,O=C(CNc1cccc2ccccc12)N/N=C/C(Br)=C/c1ccccc1,-1.47% (inactive)
18,Cc1ccsc1C=Nc1ccc(O)cc1,3.81% (inactive)
19,COc1ccc(/C=C2\Sc3ccc(C(=O)N4CCN(Cc5ccccc5)CC4)cc3N(C)C2=O)cc1OC,46.9% (active)
20,O=C(CNc1ccc2ccccc2c1)N/N=C/c1cc2ccccc2nc1Cl,22.6% (inactive)
